Compounds without any hit were thinned out: in the full panel of roughly 83,000, 20% have a hit.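 Single-concentration screen, 48 h exposure, 96-well plates. Endpoint: percent growth. Below 10 = active.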 Calls of active or inactive are those of the source.
Tested on: UACC-62 melanoma
Test: NCI-60 one-dose screen, 48 h (100 = growth as untreated, 0 = no growth, -100 = all killed)
Conditions: 10 µM unless noted

| Compound | growth |
| --- | --- |
| CCc1cccc2c3c(sc12)C(c1ccc(Cl)cc1)C(C#N)=C(/N=C/c1ccc(Cl)cc1)O3 (stereo unspecified) | 10.7% (inactive) |
| C=C(C=O)[C@@H]1CC[C@]2(COC(C)=O)CC[C@]3(C)C(CC[C@@H]4[C@@]5(C)CC[C@H](OC(C)=O)C(C)(C)[C@@H]5CC[C@]43C)[C@@H]12 (stereo partly specified) | -15.7% (active) |
| COc1ccccc1N1CCN(C2=CC(=O)C(C)=C(C)C2=O)CC1 | 99.5% (inactive) |

Tested on: LOX IMVI melanoma
Test: as above
Conditions: 10 µM unless noted

| Compound | growth |
| --- | --- |
| CN1CCN(Cc2ccc(NC(=O)c3cncc(C#Cc4cnc5ccc(N6CCN(C)CC6)nn45)c3)cc2C(F)(F)F)CC1 | -93.1% (active) |
| O=C(O)c1cn(C2CC2)c2cc(N3CCN(C(=O)CN4C(=O)CSC4=O)CC3)c(F)cc2c1=O | 102% (inactive) |
| NC/C(=C/F)COc1ccc2nc(NCc3cccnc3)oc2c1 | 98% (inactive) |
| C=C(C)[C@@H]1CC[C@]2(C(=O)NCCCCCN(CCC#N)CCC#N)CC[C@]3(C)[C@H](CC[C@@H]4[C@@]5(C)CCC(=O)C(C)(C)[C@@H]5CC[C@]43C)[C@@H]12 | 87.8% (inactive) |
| CCCCNNC(=O)c1ccc(-c2cccc(F)c2F)cc1 | 21.8% (inactive) |
| C#Cc1ccc(C(=O)NCc2ccc(/C=C/C(=O)c3nccn3C)cc2)cc1 | -74.8% (active) |
| COc1ccc(/C(N)=N/C(N)=N/c2nc3ccccc3s2)cc1 | 22.8% (inactive) |
| O=C(CN1CCN(c2cc(=O)[nH]c3ccc(F)cc23)CC1)Nc1ccc(Cl)cc1 | 75.2% (inactive) |
| Cc1ccc(-n2cc(/C=C/C(=O)c3ccc(O)cc3)c(-c3ccc(S(C)(=O)=O)cc3)n2)cc1 | 41.9% (inactive) |
| O=S(=O)(NCCCNc1nccc(-c2[nH]c(-c3ccccc3)nc2-c2ccc(Cl)c(O)c2)n1)c1cccc(F)c1 | 39.8% (inactive) |
| Cc1cc(-c2ccc(Cl)cc2)n(Cc2nnc(SCC(=O)Nc3ccc(S(N)(=O)=O)cc3)n2C2CCCCC2)n1 | 101% (inactive) |
| Oc1cccc2ccc(-c3nnc(SCc4ccc(O)c5ncccc45)n3-c3ccccc3)nc12 | 5.48% (active) |
| Cc1ccc(-c2nn(-c3ccccc3)cc2/C=C/C(=O)c2ccc(NC(=O)CCCCCCC(=O)NO)cc2)cc1 | 62.2% (inactive) |
| CC(C)(C)c1ccc(C(=O)Nc2sc3c(c2C(N)=O)CCC(O)C3)cc1 (stereo unspecified) | -70% (active) |
| O=C(Nc1ccc2c(ccn2Cc2ccccn2)c1)c1ccnnc1 | 101% (inactive) |
| CC(C)(C)c1ccc(C(=O)Nc2sc3c(c2C(N)=O)CC/C(=N\O)C3)cc1 | 3.93% (active) |
| NC(N)=Nc1ccc(Oc2cccc(Nc3ccc(Cl)cc3)c2)cn1 | -96.9% (active) |
| CCc1cccc(NC(=O)CNc2cc(S(=O)(=O)N(C)C)cc(C)c2C)c1 | 89.9% (inactive) |
| COc1ccc(N2C(=O)c3cc(Cl)ccc3NC2SCc2ccccc2)cc1 (stereo unspecified) | 94.8% (inactive) |

| Compound | growth |
| --- | --- |
| O=C(CN1CCN(c2cc(=O)n(-c3ccccc3)c3ccccc23)CC1)Nc1nc(-c2ccc(Cl)cc2)cs1 | 58.4% (inactive) |
| COc1ccc(C2c3sc4c(C)cccc4c3Oc3nc(CC(=O)Nc4ccccc4)[nH]c(=O)c32)cc1 (stereo unspecified) | 48.5% (inactive) |
| O=C(/C=C/c1ccc(F)cc1)c1ccc(O)cc1 | 63.3% (inactive) |
| Cn1ccnc1C(=O)/C=C/c1ccc(NC(=O)c2c(F)c(F)c(F)c(F)c2F)cc1 | 81.6% (inactive) |
| Nc1cc(-c2c[nH]c3ccc(Br)cc23)nc2cc(-c3c[nH]c4ccc(Br)cc34)nn12 | -52.8% (active) |
| C#CCC#CCN1CCC[C@H]1C(=O)NCC(=O)OC | 94.4% (inactive) |
| COc1cc(/C=C/C(=O)c2ccc(NC(=O)CSc3nnc(-c4ccc(-c5nc6ccc(Cl)cc6[nH]5)cc4)o3)cc2)cc(OC)c1OC | 88.6% (inactive) |
| Oc1cccc2ccc(-c3nnc(SCc4ccc(O)c5ncccc45)o3)nc12 | 8.81% (active) |
| NS(=O)(=O)c1ccc(Nc2nc(SCc3ccccc3)nc3ccccc23)cc1 | 52.3% (inactive) |
| O=C1[C@@H]2Cc3c([nH]c4ccccc34)[C@H](c3c(Cl)cccc3Cl)N2C(=O)CN1C1CCN(CC2CCCCC2)CC1 | -81.1% (active) |
| NS(=O)(=O)c1ccc(Nc2nc(N/N=C/c3c[nH]c4ccccc34)nc(Nc3ccccc3)n2)cc1 | -10.6% (active) |
| N#Cc1c(-c2cccs2)cc(-c2cnccn2)nc1SCC(=O)Nc1ccc(Br)cc1 | 53.3% (inactive) |
| COc1ccc(Cn2cc3c(c2-c2cc(OC)c(OC)c(OC)c2)CCc2c(CN4CCOCC4)noc2-3)cc1 | 33.5% (inactive) |
| C=CCn1c(SCC(=O)Nc2ccc(C(=O)/C=C/c3ccc(C)cc3)cc2)nnc1-c1c[nH]c2ccccc12 | 20.9% (inactive) |
| COc1ccccc1C(=O)Nc1cccc2c1C(=O)C(=O)C=C2 | 63.1% (inactive) |
| COc1cc(-c2nn(C(C)(C)C)cc2-c2ccnc(NCCCNS(=O)(=O)c3ccc(Cl)cc3)n2)ccc1Cl | 65.4% (inactive) |
| CCc1cccc2c3c(sc12)C(c1ccc(Cl)cc1)C(C#N)=C(/N=C/c1ccc(Cl)cc1)O3 (stereo unspecified) | 26.5% (inactive) |
| C=C(C=O)[C@@H]1CC[C@]2(COC(C)=O)CC[C@]3(C)C(CC[C@@H]4[C@@]5(C)CC[C@H](OC(C)=O)C(C)(C)[C@@H]5CC[C@]43C)[C@@H]12 (stereo partly specified) | -83.6% (active) |
| COc1ccccc1N1CCN(C2=CC(=O)C(C)=C(C)C2=O)CC1 | 94.8% (inactive) |

Reference: PubChem BioAssay (NCI)
